From PubChem BioAssay AID488969 (Vanderbilt High Throughput Screening Facility, 2010)
In all, about 110,000 compounds were measured (“z-score”: median about -0.1, highest 2% from about 2 on). The list comes from a sample in which the highest values are over-represented; it also holds similar structures and randomly drawn compounds. The source made the active and inactive calls.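 The calls were made as follows: active = z-score in the third read window above 3 or below -3; inactive = the rest.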

biological target: Metabotropic glutamate receptor 8 (Rattus norvegicus) (UniProt P70579); assay: rat mGluR8 modulators via GIRK flux, primary screen, cell-based, thallium flux, HTS (AID 488969); conditions: HEK293 rat mGluR8, GIRK (G protein-gated inwardly rectifying potassium channel) thallium flux, FluoZin2; at 10 µM; stronger effect = higher value; submaximal glutamate (EC20) added with thallium
Sequence (P70579 whole entry, looked up): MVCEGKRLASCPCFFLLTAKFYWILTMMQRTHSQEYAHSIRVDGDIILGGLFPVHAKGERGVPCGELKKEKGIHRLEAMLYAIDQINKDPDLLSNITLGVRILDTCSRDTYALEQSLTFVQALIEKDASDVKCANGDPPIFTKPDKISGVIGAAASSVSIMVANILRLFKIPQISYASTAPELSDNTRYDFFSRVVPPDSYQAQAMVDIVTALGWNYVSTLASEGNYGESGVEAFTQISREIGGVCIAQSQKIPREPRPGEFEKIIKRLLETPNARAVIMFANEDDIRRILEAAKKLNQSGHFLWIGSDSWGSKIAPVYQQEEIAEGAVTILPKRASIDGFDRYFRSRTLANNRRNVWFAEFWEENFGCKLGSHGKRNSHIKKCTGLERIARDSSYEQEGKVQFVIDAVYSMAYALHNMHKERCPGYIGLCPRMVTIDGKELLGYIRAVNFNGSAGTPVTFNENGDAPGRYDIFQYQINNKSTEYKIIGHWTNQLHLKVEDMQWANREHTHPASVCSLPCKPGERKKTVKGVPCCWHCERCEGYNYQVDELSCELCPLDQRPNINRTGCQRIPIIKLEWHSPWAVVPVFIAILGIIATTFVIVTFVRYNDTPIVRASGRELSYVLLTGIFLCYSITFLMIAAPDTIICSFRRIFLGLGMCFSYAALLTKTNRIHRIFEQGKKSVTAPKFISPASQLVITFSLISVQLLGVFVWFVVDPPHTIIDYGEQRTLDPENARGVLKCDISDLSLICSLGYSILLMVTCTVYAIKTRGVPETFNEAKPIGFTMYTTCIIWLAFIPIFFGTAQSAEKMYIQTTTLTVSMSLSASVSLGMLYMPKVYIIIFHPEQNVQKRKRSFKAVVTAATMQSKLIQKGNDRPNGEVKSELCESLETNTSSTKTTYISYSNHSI

Row | SMILES | z-score
1 | N#Cc1c(-c2ccncc2)c2c([nH]c1=S)CCCC2 | -0.164
2 | Cc1cc2c(C)cc(=O)oc2c2c1NCCC2 | -0.295
3 | O=C(OCc1ccccc1)C1=[N+]([O-])OC(C(=O)OCc2ccccc2)C1c1c[nH]c2ccccc12 (configuration not stated) | -0.556
4 | O=C(c1ccc(Cl)cc1)c1cnc2ccccn12 | -0.0464
5 | Cc1ccccc1C(=O)NNC(=S)NC(=O)COc1ccccc1 | 4.25 (active)
6 | COc1ccc(-c2cc(C(=O)OCC(=O)N3CCCC3)c3ccccc3n2)cc1 | -0.231
7 | Cc1ccc(C2(CC(=O)N3CCCC3)CCOC(C(C)C)C2)cc1 (configuration not stated) | -0.0604
8 | Cc1ccc(S(=O)(=O)N2CCOCC2)cc1C(=O)Nc1ccc2c(c1)CCC2 | -0.205
9 | CCOC(=O)C1=C(C)C2C3C(=O)N(c4ccccc4C)C(=O)C3C1(C)C1C(=O)N(c3ccccc3C)C(=O)C21 (configuration not stated) | -0.246
10 | Cc1nccn1CC(O)Cn1c2ccccc2c2ccccc21 (configuration not stated) | 2
11 | COC(=O)Nc1c(-c2ccccc2)nc2ccccn12 | -0.126
12 | CC1Oc2ccccc2C=C1/C=N/NC(=O)c1ccccc1 (configuration not stated) | 1.9
13 | O=C(c1ccc(F)cc1)N1CCN(c2ncccn2)CC1 | -0.204
14 | CSc1ncc(Cl)c(C(=O)Nc2nnc(SC)s2)n1 | -0.194
15 | Clc1ccc(-c2nnc3n2CCCS3)cc1 | 0.105
16 | CC(=O)Oc1ccc(N(C(C)=O)S(=O)(=O)c2cccs2)c2ccccc12 | 4.9 (active)
17 | Cc1cc(C)c2nc(SCC(=O)NCCC3=CCCCC3)cc(C)c2c1 | 3.98 (active)
18 | CCC(C)(C)NC(=O)CN(Cc1cccs1)C(=O)CNS(=O)(=O)c1ccc(C)cc1 | 0.191
19 | CCOC(=O)c1[nH]c(C)c(/C(O)=C2\C(=O)C(=O)N(CCN(C)C)C2c2ccc(C)o2)c1C (configuration not stated) | -0.288
20 | O=C(COc1ccc(S(=O)(=O)NC2CCCCC2)cc1Cl)NCc1cccnc1 | -0.567
21 | COc1ccc(Cn2nnnc2C(c2ccc(F)cc2)N2CCN(C3CCCC3)CC2)cc1 (configuration not stated) | 3.92 (active)
22 | CCn1c(O)c(N=NC2=NC(=O)CS2)c2cc(C)ccc21 | 2.24
23 | COc1ncnc2c1sc1nc(-c3ccccc3)c3c(c12)CCCC3 | -0.0945
24 | O=C(Nc1cccc(O)c1)c1cc2nc(-c3ccccc3)cc(-c3ccccc3)n2n1 | -0.00871

Row | SMILES | z-score
25 | CCc1nnc(NS(=O)(=O)c2ccc(N=Cc3c(C)[nH]n(-c4ccc(Cl)cc4)c3=O)cc2)s1 | -0.276
26 | Cc1nn(-c2ccccc2)c(N2CCCC2)c1/C=N/NC(=S)Nc1ccccc1C(F)(F)F | 0.583
27 | COC(=O)[C@H](C)NC(=O)Nc1cccc(C)c1 | -0.0554
28 | C/C(=N\NC(=O)c1ccncc1)C12CC3CC(CC(C3)C1)C2 | -0.319
29 | CCn1c(N)c(C(=O)NCc2ccco2)sc1=S | 4.44 (active)
30 | C=CCNC(=S)N/N=C(\C)c1cc(OC)c(OC)c(OC)c1 | -0.183
31 | Cn1cccc1C1Nc2ccccc2NC2=C1C(=O)CC(C)(C)C2 (configuration not stated) | -0.491
32 | COc1cc(SC#N)ccc1N=Cc1c(C)[nH]n(-c2ccc(C)cc2)c1=O | 0.469
33 | CN(C)CCNC(=O)c1cc2c(=O)n(C)c3ccccc3c2n1C | 0.703
34 | O=C(N/N=C\CCc1ccccc1)c1ccco1 | 0.322
35 | O=C(CCC1COc2ccccc2O1)Nc1ccc(Cl)cn1 (configuration not stated) | -0.27
36 | CC(C)c1ccc(S(=O)(=O)c2nnn3c2nc(N2CCCCC2)c2ccccc23)cc1 | -0.645
37 | Cc1c(-n2c(=S)[nH]c3ccccc3c2=O)c(=O)n(-c2ccccc2)n1C | 0.153
38 | COc1ccc(C(=O)NC(=S)N2CCN(c3ccc([N+](=O)[O-])cc3)CC2)cc1 | 0.274
39 | C=CCNC(=S)NNC(=O)COc1c(Cl)cc(Cl)cc1Cl | 0.71
40 | COc1cccc(C2C(C#N)=C(N)Oc3c2oc(CO)cc3=O)c1 (configuration not stated) | -1.28
41 | N=c1c(C(=O)NCc2ccco2)cc2c(=O)n3ccccc3nc2n1CCc1ccccc1 | 4.11 (active)
42 | Cc1ccc(C(=O)NNc2nc3ccccc3nc2C(F)(F)F)cc1 | 5.19 (active)
43 | CN(C)CCNS(=O)(=O)c1ccc(Cl)cc1 | 1.34
44 | CCCCn1c(-c2csc3ccccc23)n[nH]c1=S | 2.3
45 | CC(C)CC(=O)NC(=S)NNC(=O)c1ccc([N+](=O)[O-])cc1 | 0.187
46 | CC(=O)c1ccc(Oc2ccc(C(C)=O)cc2)cc1 | -0.0838
47 | CC(C)CNC(=S)NNC(=O)c1csc2c1CCCC2 | -0.116
48 | C=CCc1cccc2cc(C(=O)N(C)C)c(=O)oc12 | 0.176

Row | SMILES | z-score
49 | Cc1ccccc1NC1C=CS(=O)(=O)C1 (configuration not stated) | -0.358
50 | C/C(CC(=O)Nc1cccc2c1CCCC2)=N\NC(=O)c1ccccc1N | 2.22
51 | CC(C)CC(=O)NC(=S)NCCc1ccccc1 | 0.38
52 | Cc1ccc(NC(=O)Cc2c(Cl)cccc2Cl)cc1S(=O)(=O)N(C)C | 1
53 | Cc1cccc(Sc2ccc([N+](=O)[O-])cn2)c1 | -1.63
54 | CCn1c(SCc2ccc(Cl)cc2Cl)nc2nc3c(cc2c1=O)CCCC3 | -0.163
55 | O=S(=O)(c1ccccc1)c1nc(-c2ccccc2)oc1N1CCCCC1 | -0.0433
56 | Cc1[nH]c2ccccc2c1NC(=O)CN1CCN(Cc2ccc3c(c2)OCO3)CC1 | -0.288
57 | CC(C)(C)NC(=O)C(=O)NNC(=O)c1ccc(C(C)(C)C)cc1 | 5.3 (active)
58 | COc1ccc(/C=N/NC(=O)CCCOc2ccc(Cl)cc2Cl)cc1 | -0.126
59 | CCOC(=O)CSc1cc(CSc2ccccc2)nc(-c2ccccc2)n1 | 4.85 (active)
60 | CC1CCN(c2ccc(C(=O)Nc3ccc4c(c3)OCO4)cc2[N+](=O)[O-])CC1 | -0.237
61 | CCCCNc1c2c(nc3c(-c4ccccc4)c(C)nn13)CCC2 | -0.294
62 | O=S(=O)(NCCc1csc(-c2cccnc2)n1)c1ccc(Cl)s1 | 2.22
63 | CC(C)c1ccc(OCC(=O)Nc2ccc(OC(F)(F)F)cc2)cc1 | -0.173
64 | CCCC(=O)NC(=S)Nc1cccc(Cl)c1N1CCCCC1 | 0.12
65 | Cc1cccc(CSc2ncnc3c2cnn3Cc2ccccc2)c1 | -0.46
66 | Cc1ccc2cc(CN(Cc3cccs3)Cc3nnnn3CC3CCCO3)c(=O)[nH]c2c1 (configuration not stated) | -0.0837
67 | CC(C)OC(=O)c1c(NS(=O)(=O)c2ccccc2)sc2c1CCCC2 | 12.3 (active)
68 | CCCCN1C(=O)c2ccccc2C1C(=O)NC1CCCC1 (configuration not stated) | 3.2 (active)
69 | Cc1ccc2c(c1)c1c(n2CC(O)CN2C(=O)CNC2=O)C(=O)CCC1 (configuration not stated) | 0.0317
70 | CN(C)S(=O)(=O)N(CC(=O)Nc1ccccc1F)c1ccccc1 | 0.148
71 | Cc1[nH]n(-c2ccc([N+](=O)[O-])cc2)c(=O)c1N=Nc1nc2ccccc2s1 | 2.47
72 | N#Cc1c(N2CCN(C(=O)c3ccccc3)CC2)nc(-c2ccccc2)c2c1CCCC2 | 2.92

Row | SMILES | z-score
73 | CCN1CCCC1CNC(=O)CS(=O)(=O)Cc1nc(-c2ccccc2C)oc1C (configuration not stated) | 1.21
74 | CCc1ccccc1NC(=O)CSc1ncn[nH]1 | -0.0941
75 | S=c1[nH]nc(COc2ccc(Cl)cc2)n1C1CCCCC1 | 1.31
76 | Brc1ccc(-c2cn3c(n2)CCc2ccc4cccnc4c2-3)cc1 | 0.098
77 | CCCNC(=O)C1CNc2ccccc2O1 (configuration not stated) | -0.2
78 | COC(=O)c1sc(NC(=S)NC(=O)c2ccccc2Cl)nc1C | 5.46 (active)
79 | Cc1cc(N2CCN(c3ccccc3)CC2)nc(NCc2ccccc2)n1 | 3
80 | NC(=O)c1ccc(C(F)(F)F)n(Cc2ccc(Cl)cc2)c1=O | -0.45
81 | C=CCNC(=O)c1ccc(Cl)cc1Cl | 0.206
82 | O=C(Nc1ccccc1)Nc1ccc2snnc2c1 | -0.373
83 | O=C(CN1C(=O)c2cccc3cccc1c23)Nc1ccc(S(=O)(=O)N2CCOCC2)cc1 | -0.376
84 | Fc1ccccc1CSc1nc2ncc(Br)cc2[nH]1 | 1.26
85 | Cc1cccc(-c2cc3nc4c(c(N5CCC6(CC5)OCCO6)n3n2)CCCC4)c1 | 0.391
86 | Clc1ncnc2scc(C3COc4ccccc4O3)c12 (configuration not stated) | -0.228
87 | COC(=O)Cc1c(C)nc2nc(-c3ccco3)[nH]n2c1=O | 2.68
88 | CCc1ccc(NC(=O)CCn2ccnc2C)cc1 | 0.306
89 | CN(C(=O)Nc1ccc(S(=O)(=O)N(C)C)cc1)C1CCCCC1 | -0.0267
90 | Cc1c(C(=O)NCc2cccnc2)oc2ccc(S(=O)(=O)N3CCC4(CC3)OCCO4)cc12 | 5.95 (active)
91 | FC(F)(F)c1ccccc1NC(=S)N1CCN(c2ncccn2)CC1 | -0.0651
92 | CCN1C(=O)/C(=C/c2ccc(C)s2)NC1=S | 15.1 (active)
93 | CCOC(=O)C1CCCN(C(=O)c2cc(-c3ccccc3)on2)C1 (configuration not stated) | 3.22 (active)
94 | CCCn1c(Nc2ccccc2)nc2ccccc21 | -0.0673
95 | c1nc(N2CCC3(CC2)OCCO3)c2c3c(sc2n1)CCCC3 | -1.04
96 | Cc1cccc(NC(=O)c2ccccc2Br)n1 | 0.0402

Row | SMILES | z-score
97 | CCOC(=O)N1CCN(CC(=O)N2c3ccccc3CC2C)CC1 (configuration not stated) | -0.746
98 | CC(C)CCn1c(CN2CCN(Cc3ccccc3)CC2)nc2c1c(=O)[nH]c(=O)n2C | 5.8 (active)
99 | COc1ccc(CNC(=O)CCCOc2cc(=O)n(C)c3ccccc23)cc1 | 0.0421
100 | COCc1ccc(O)c2ncccc12 | -0.0472
101 | CCOC(=O)c1nnn(-c2nonc2N)c1-c1cccc2ccccc12 | -1.66
102 | CCn1c(NC(C)=O)nc2ccccc21 | -0.0713
103 | CCN=c1scc(C)n1/N=C/c1ccsc1 | -0.0195
104 | O=C(Cn1nc(Cc2cccnc2)c2ccccc2c1=O)N1CCN(C(=O)c2ccco2)CC1 | -0.426
105 | CCc1ccc(OCC(=O)NC(NC(=S)Nc2ccccc2OC)C(Cl)(Cl)Cl)cc1 (configuration not stated) | -0.163
106 | O=C(CSc1nnc(-c2ccccc2)n1Cc1ccco1)Nc1ccc(S(=O)(=O)N2CCCC2)cc1 | -1.61
107 | COc1ccc2cc(Br)ccc2c1CC(=O)NC1CC(C)(C)NC(C)(C)C1 | 3.91 (active)
108 | CCOC(=O)/C(C#N)=C/NC(=O)NC(C)(C)C | 0.141
109 | O=C(NNC(=S)NCc1ccccc1)c1ccc(OC(F)F)cc1 | 2.12
110 | Cc1ccc(/C=N/NC(=O)c2cccc([N+](=O)[O-])c2)o1 | -0.121
111 | CCOC(=O)c1ccc(NC(=S)N2CCSC2c2ccc(Br)cc2)cc1 (configuration not stated) | 0.308
112 | O=C(NNC(=S)NC(=O)c1cccnc1)c1ccc(Cl)cc1 | 0.171
113 | O=C(c1ccc(Cl)cc1)C1CCN(C(=O)C2CC2)CC1 | 0.108
114 | CCCn1nc(-c2ccccc2)c2nc3ccccc3nc21 | 0.0864
115 | CN(C)S(=O)(=O)c1ccc(C(=O)Nc2ccccc2OC(F)(F)C(F)F)cc1 | -0.525
116 | O=C(COC(=O)CCc1nc2ccccc2s1)Nc1ncc(Cl)cc1Cl | -0.33
117 | Cc1[nH]n2c(=O)cc(C(C)C)nc2c1-c1ccccc1 | -0.963
